High-throughput results as filed in PubChem BioAssay.
Hits are enriched below; roughly 4.5% of the tested compounds scored in any of these assays.
Beta cell apopt = inhibitors of cytokine-induced beta cell apoptosis, primary screen, luminescence. protection from apoptosis, % (concentration not given with the values). 0.8% of 300,000 active. AID 435005, 2010. INS-1E cytokine-induced death, ATP luminescence, 48 h; percent of positive-control rescue, neutral wells zero;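 active = Every replicate reaches about 75%, or at least half do and their mean reaches it too, limit read from the data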;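 also: higher means more ATP so stronger rescue from cytokine killing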
CSC inhib = cancer stem cell viability inhibitors, primary screen, luminescence | cancer stem cell-like cells viability | inhibition, % at 7.5 µM | 1.1% of 300,000 active | AID 2717, 2010; in the data active = inhibition above about 75%; tested in HMLE shEcad cells
Gli-Sufu block = Gli-Sufu pathway antagonists, primary screen, luciferase luminescence, Sufu-KO-LIGHT cells, uHTS; AID 588413, 2011; 0.74% of 340,000 active; inhibition, % at 5 µM; Sufu-KO-LIGHT fibroblasts, Gli luciferase reporter luminescence;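 active = inhibition above about 55%, limit read from the data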
Jurkat NFkB inh = inhibitors of induced NF-kB luciferase reporter, primary screen, TCR NF-kB activation inhibitor project, cell-based, luminescence, uHTS; inhibition, % at 4 µM; 0.53% of 330,000 active; AID 435003, 2010; Jurkat, PMA/ionomycin-induced NF-kB luciferase reporter; in the data active = inhibition above about 50%
697 NFkB inh = inhibitors of PMA/ionomycin-induced NF-kB reporter, 697 cells, primary screen, B-cell NF-kB inhibitor project, cell-based, luminescence, uHTS | AID 435022, 2010 | inhibition, % at 4 µM | 697 B-cell NF-kB luciferase reporter, 16 h | 0.33% of 330,000 active; in the data active = inhibition above about 35%
Mdm2 MdmX PPI = inhibitors of human Mdm2-MdmX association, primary screen, cell-based, luminescence, split luciferase, SaOS-2, uHTS | Protein Mdm4 (Homo sapiens) + E3 ubiquitin-protein ligase Mdm2 (Homo sapiens), … | SaOS-2 split-luciferase Mdm2/MdmX complementation | inhibition, % at 8 µM | 3% of 330,000 active;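 active = inhibition of at least 50% at 8 µM in the primary screen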
Target sequence (O15151 whole entry, looked up): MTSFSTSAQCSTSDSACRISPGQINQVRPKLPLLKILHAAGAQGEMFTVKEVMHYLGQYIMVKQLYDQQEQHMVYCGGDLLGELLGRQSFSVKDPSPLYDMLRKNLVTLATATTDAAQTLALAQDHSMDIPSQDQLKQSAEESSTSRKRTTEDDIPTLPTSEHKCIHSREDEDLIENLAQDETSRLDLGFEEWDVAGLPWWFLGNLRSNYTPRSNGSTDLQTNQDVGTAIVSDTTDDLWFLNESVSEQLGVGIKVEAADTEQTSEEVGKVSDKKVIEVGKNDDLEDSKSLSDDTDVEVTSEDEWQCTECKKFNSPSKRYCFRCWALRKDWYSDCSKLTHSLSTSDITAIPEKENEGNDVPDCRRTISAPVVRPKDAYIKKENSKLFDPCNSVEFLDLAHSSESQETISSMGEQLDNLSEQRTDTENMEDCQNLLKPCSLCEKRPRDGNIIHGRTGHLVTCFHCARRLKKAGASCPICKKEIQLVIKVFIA
Target sequence (Q00987 whole entry, looked up): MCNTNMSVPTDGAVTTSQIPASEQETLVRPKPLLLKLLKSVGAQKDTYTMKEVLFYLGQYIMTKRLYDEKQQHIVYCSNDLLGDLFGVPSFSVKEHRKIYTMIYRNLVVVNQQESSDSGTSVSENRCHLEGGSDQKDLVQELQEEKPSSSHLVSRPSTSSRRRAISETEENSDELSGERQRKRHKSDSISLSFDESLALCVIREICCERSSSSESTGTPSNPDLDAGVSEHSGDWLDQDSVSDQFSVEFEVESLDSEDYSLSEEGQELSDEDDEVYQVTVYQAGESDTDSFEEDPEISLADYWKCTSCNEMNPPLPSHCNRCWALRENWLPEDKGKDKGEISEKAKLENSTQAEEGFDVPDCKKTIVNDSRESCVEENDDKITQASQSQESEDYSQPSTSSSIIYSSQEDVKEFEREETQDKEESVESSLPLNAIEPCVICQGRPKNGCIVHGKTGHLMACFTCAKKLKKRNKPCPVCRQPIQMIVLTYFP
697 NFkB conf = PMA/ionomycin-induced NF-kB reporter inhibitors, 697 retest, confirmation, B-cell NF-kB inhibitor project, cell-based, luminescence, single concentration | shares compounds with 697 NFkB inh | 697 B-cell NF-kB luciferase, 16 h | inhibition, % at 4 µM | 35% of 2,000 active; in the data active = inhibition mostly above about 28%, no sharp cut-off; inactive = mostly below about 22%
Large screens that a line does not name were inactive (follow-up assays come after a bar, where shown).

CCCNC(=O)c1ccc2nc(-c3ccccc3)c(-c3ccccc3)nc2c1	none
Cc1ccc(C(=O)NNC(=O)CCCN2C(=O)/C(=C/c3ccccc3Cl)SC2=S)cc1	697 NFkB inh 44 | 697 NFkB conf 41
CC1C(=O)N2CCCc3cc(NC(=O)c4ccccc4Br)cc1c32 (centres undefined)	697 NFkB inh 40.9 | 697 NFkB conf inactive
Cc1nc(-c2ccc(F)cc2)c(CC(=O)N(C)CC(=O)Nc2ccc(F)cc2)s1	none (no result: Beta cell apopt)
Clc1ccc2c(NNc3ccccc3Cl)ccnc2c1	none
COc1ccc(-c2noc(CCCC(=O)NCC3CCCO3)n2)cc1 (centres undefined)	697 NFkB inh 41 (no result: Beta cell apopt) | 697 NFkB conf inactive
Cc1cccc(NC(=O)C2CC(O)CN2C(=O)Oc2ccccc2)c1 (centres undefined)	none (no result: CSC inhib)
Cc1ccoc1C(=O)Nc1ccc(CC(=O)O)cc1	697 NFkB inh 66 | 697 NFkB conf 60
Cc1cc(C=C2C(=O)c3ccccc3C2=O)c(C)n1-c1cccc(C(=O)O)c1	none
CN(c1ccc(OCC(=O)Nc2nc3ccccc3s2)cc1)S(=O)(=O)c1ccccc1	none
CCN(CC)c1ccc(C=Nc2cccc(S(=O)(=O)N3CCOCC3)c2)c(O)c1	none
CCN(CC(=O)Nc1c(F)cccc1F)C(=O)c1cc(S(=O)(=O)N(C)C)ccc1N1CCCC1	697 NFkB inh 37.5 | 697 NFkB conf 30.5
COc1cccc(-c2noc(CCC(=O)NCCc3ccccc3)n2)c1	697 NFkB inh 49 | 697 NFkB conf 49
O=C(Cn1cnc2ccccc2c1=O)c1ccc(OC(F)F)cc1	none
COc1ccccc1N(CC(=O)NCCSCc1ccc(C)cc1)S(=O)(=O)c1ccccc1	none (no result: Beta cell apopt)
CCc1ccc(/C=C2\SC(=S)N(CCC(=O)Nc3cc(C)on3)C2=O)cc1	697 NFkB inh 59 | 697 NFkB conf 44
COc1ccc(C(=O)OC(C)C(=O)NC(C)CCc2ccccc2)cc1OC (centres undefined)	none
CCCCCOc1ccc(NC(=O)C(=O)NCCCn2ccnc2)cc1	697 NFkB inh 48 | 697 NFkB conf 53
S=C(Nc1ccc(Oc2ccccc2)cc1)N1CCN(c2ccccn2)CC1	none
CCC(C)(C)NC(=O)c1ccc(Sc2nncn2C)c([N+](=O)[O-])c1	none
O=C(Nc1nc2c(F)cc(F)cc2s1)c1ccccn1	Beta cell apopt 93 | 697 NFkB conf inactive
CC1CCN(C(=O)c2cc3nc(-c4ccccc4)cc(-c4ccccc4)n3n2)CC1	697 NFkB inh 35 | 697 NFkB conf inactive
CC1(C)C(=O)Nc2ccccc2N1C(=O)COC(=O)CNS(=O)(=O)c1ccc(Br)cc1Cl	none (no result: Beta cell apopt, CSC inhib, Jurkat NFkB inh, 697 NFkB inh, Mdm2 MdmX PPI)
Cc1nc(NC(=O)C2CCCC2)sc1Cc1ccc2c(c1)OCO2	none
C/C(CC(=O)N1CCCC1)=N\NC(=O)c1cc2ccccc2cc1O	none
Cc1ccc(NC(=O)CN2C(=O)NC(C)(C3CC3)C2=O)cc1S(=O)(=O)N1CCCCC1 (centres undefined)	none (no result: CSC inhib)
CCOC(=O)c1ccc[n+]([O-])c1	none (no result: Beta cell apopt, CSC inhib, Jurkat NFkB inh, 697 NFkB inh, Mdm2 MdmX PPI)
Cc1ccccc1Nc1nc(Cl)c(C=O)s1	697 NFkB inh 35.1 | 697 NFkB conf 39.5
CC[C@H](C)[C@H](NC(=O)c1ccccc1)C(=O)NC(CC(=O)O)c1ccc(F)cc1 (some centres undefined)	none
Cc1cc(NC(=O)Nc2ccccc2F)ccc1Br	none
COc1cc(OC)cc(-c2cc3nc(C)c(CCC(=O)NCc4ccccc4)c(C)n3n2)c1	697 NFkB inh 38.2 | 697 NFkB conf 44.6
Cc1c(C(=O)NNC(=S)Nc2ccc(S(N)(=O)=O)cc2)oc2ccccc12	none
Cc1ccccc1C(=O)NNS(=O)(=O)c1cccc([N+](=O)[O-])c1	none
